Active and inactive are the calls of the source.

One assay concerns the target Albumin (Bos taurus) (UniProt P02769). Briefly: compounds binding labelled BSA control protein – biochemical, small-molecule microarray, Alexa647 label, 635/667 nm fluorescence, artefact control for SMM control protein annotation, profiling panel (AID 1118).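 Further: score merges 667 nm emission intensity and signal-to-noise per printed compound spot.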 Conditions: BSA-A647 binding, fluorescence 635 nm, higher = more signal.
Assay [1] is described as follows: probe aXIP binding to arrayed compounds – biochemical, NeuroSMM set, 635/667 nm fluorescence, primary screen (AID 1119).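 Further: probe is the protein aXip251-270 applied at 1 µg/mL to compound-printed slides; binding of probe to printed compounds measured as 667 nm fluorescence plus signal to noise.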 Conditions: small-molecule microarray, higher = more signal, called active from +8 up or from −8 down.
Assay [2] in a line: probe aNOTCH3 binding on compound microarray – biochemical, small-molecule microarray, 635/667 nm fluorescence, primary screen (AID 1120).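 Further: probe is a biotin-tagged antibody raised against NOTCH3 rather than NOTCH3 protein; score merges spot fluorescence near 667 nm with spot signal to noise.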 Conditions: higher = more signal.
Assay [3] in a line: probe aNOTCH2 binding on compound microarray – biochemical, small-molecule microarray, 635/667 nm fluorescence, primary screen (AID 1121).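 Further: score merges feature fluorescence read at 667 nm with its signal to noise.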 Conditions: higher = more signal.
For assay [4], the target named is Carbonic anhydrase 2 (Homo sapiens) (UniProt P00918). Put plainly: compounds binding carbonic anhydrase 2 – biochemical, small-molecule microarray, Alexa647-labelled CAII, profiling panel (AID 1122). To be noted: CAII-A647 binding fluorescence, higher = more signal.
The nature of assay [5]: COS7 lysate on small-molecule microarray, probe aHis, 635 nm (AID 1123).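 Further: z-score combines 667nm fluorescence intensity with signal-to-noise per printed compound spot.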 Conditions: COS7 cell lysate, fluorescence, higher = more signal.
Assay [6] in a line: probe aLAP1 signal on lysate-treated microarray – cell lysate, small-molecule microarray, COS7 lysate, primary screen (AID 1124).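 Further: lysate comes from COS7 cells expressing LAP1 and is applied at 0.3 µg/mL; score merges spot fluorescence near 667 nm with signal-to-noise over triplicate slides.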 Conditions: probe aLAP1, fluorescence, higher = more signal.
The subject of a further assay is Sam68 (KHDRBS1). Put plainly: compounds binding KHDRBS1 protein – biochemical, small-molecule microarray, 635 nm fluorescence, primary screen (AID 1125).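 Further: score merges 667 nm channel intensity with signal to noise over triplicate slides.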 Conditions: higher = more signal.
Assay [7] has as its system Chordin-like protein 2 (CHRDL2). Briefly: compounds binding chordin-like 2 – biochemical, small-molecule microarray, 635 nm fluorescence, primary screen (AID 1126).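 Further: printed compound slides probed with Chrdl2 protein at 4 µg/mL for 1 h at 4 C; score merges 667 nm emission intensity with signal to noise over three replicate slides.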 Conditions: fluorescence 635 nm, higher = more signal.
Assay [8] addresses Concanavalin-A (Canavalia ensiformis) (UniProt P02866). Briefly: compounds binding concanavalin A lectin – biochemical, small-molecule microarray, Alexa647 label, 635 nm, artefact control for SMM control protein annotation, primary screen (AID 1127).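 Further: z combines 667 nm emission intensity with signal-to-noise across three replicate slides.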 To be noted: ConA-A647 binding fluorescence, higher = more signal.

Concanavalin-A (Canavalia ensiformis), sequence (P02866 whole entry, looked up): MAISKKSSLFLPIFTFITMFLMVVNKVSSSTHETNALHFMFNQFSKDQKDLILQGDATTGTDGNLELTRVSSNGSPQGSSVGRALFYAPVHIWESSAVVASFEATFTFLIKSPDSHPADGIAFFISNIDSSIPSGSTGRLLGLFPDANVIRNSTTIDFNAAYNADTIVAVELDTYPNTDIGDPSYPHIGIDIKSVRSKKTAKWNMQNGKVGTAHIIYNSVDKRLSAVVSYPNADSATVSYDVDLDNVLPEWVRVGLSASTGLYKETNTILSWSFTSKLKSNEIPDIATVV
Albumin (Bos taurus), sequence (P02769 whole entry, looked up): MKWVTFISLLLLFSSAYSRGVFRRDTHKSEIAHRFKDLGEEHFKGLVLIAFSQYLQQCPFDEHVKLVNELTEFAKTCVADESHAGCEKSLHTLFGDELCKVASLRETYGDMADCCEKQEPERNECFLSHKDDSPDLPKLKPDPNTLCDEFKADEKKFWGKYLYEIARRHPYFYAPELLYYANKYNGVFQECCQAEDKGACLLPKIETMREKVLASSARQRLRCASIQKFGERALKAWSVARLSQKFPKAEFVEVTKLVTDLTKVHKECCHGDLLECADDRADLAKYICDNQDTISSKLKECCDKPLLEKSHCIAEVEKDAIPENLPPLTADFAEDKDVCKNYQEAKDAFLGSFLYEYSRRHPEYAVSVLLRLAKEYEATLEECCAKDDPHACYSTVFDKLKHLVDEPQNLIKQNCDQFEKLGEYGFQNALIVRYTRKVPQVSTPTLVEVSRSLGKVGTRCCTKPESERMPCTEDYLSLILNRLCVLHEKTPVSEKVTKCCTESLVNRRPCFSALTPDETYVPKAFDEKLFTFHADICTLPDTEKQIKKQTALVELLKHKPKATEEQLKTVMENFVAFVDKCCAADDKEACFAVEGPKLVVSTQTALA

For the compound `CCCC[C@@H]1C[C@H]1[C@@H](NC(=O)C(C)(C)C)c1ccc(C(F)(F)F)cc1`, the composite z-score with Albumin (Bos taurus) is 0.315; in assay [2], -0.222; in [3] it was -0.0986; in assay [4] it was 0.289; in [5], 0.834; in assay [6] it was 0.0265. Also, the composite z-score in the assay with Sam68 (KHDRBS1) was -0.305; in assay [7], -2.05; in assay [8], -0.0101. The composite Z-score in [1] was -0.414 (inactive).
On to `O[C@@H](Cc1ccccc1)[C@H]1C2C=CCCC=C2CN1Cc1cccc(Cl)c1` (stereo not given in full), for which the composite z-score with Albumin (Bos taurus) stood at 0.478; in [2] it was 0.361; in [3] it was 0.0018; in assay [4], 0.385; in [5] it was 0.822; in assay [6], 0.536. Besides, the values for the composite z-score (with Sam68 (KHDRBS1); in [7]; in [8]) were 1.31, 0.595 and 0.609, respectively. Moreover, the composite Z-score in assay [1] is 0.0338 (inactive).
Consider `O=C1O[C@@H](c2ccccc2)[C@@H](c2ccccc2)N2[C@@H](c3ccccc3OCCO)[C@]3(C(=O)Nc4ccc(C#CC5=CCCCC5)cc43)[C@@H](C(=O)N3CCCCCCC3)[C@H]12`, for which the composite z-score is 0.407 in the assay with Albumin (Bos taurus); 2.16 in assay [2]; 1.08 in [3]; 1.04 in assay [4]; 4.3 in assay [5]; 1.29 in [6]. Further, the composite z-score turned out to be 1.31 in the assay on Sam68 (KHDRBS1), 1.68 in assay [7] and 1.09 in assay [8]. The composite Z-score in [1] was 7.47 (inactive).
For the compound `CN(C)CCCC[C@@H]1NC(=O)[C@H]2C[C@@H](C(=O)NCCCCCCN)[C@@H](c3ccc(O)cc3)N2C1=O`, the composite z-score in the assay with Albumin (Bos taurus) came out at 0.887; in [2], 0.665; in assay [3] it was 0.419; in [4], 0.35; in assay [5], 1.48; in [6] it was 1.09. In addition, the composite z-score in the assay with Sam68 (KHDRBS1) was found to be 1.28; in assay [7], 1.04; in [8], 1.04. The composite Z-score in [1] was 0.37 (inactive).
As for `C#C[C@H](O[Si](C#Cc1ccc(Oc2ccccc2)cc1)(C(C)C)C(C)C)c1ccccc1`, the composite z-score with Albumin (Bos taurus) is 0.687; in [2], 0.0122; in assay [3], -0.0057; in assay [4], 0.695; in assay [5], 0.45; in [6], 0.484. In addition, the composite z-score was determined as 0.99 with Sam68 (KHDRBS1), 0.662 in [7] and 0.971 in assay [8]. Besides, the composite Z-score in assay [1] was 0.29 (inactive).
`COCCOC(=O)N1C(=O)[C@@]2(c3cc(C#Cc4ccc(OC)cc4)ccc31)[C@H](c1ccc(O)cc1)N1[C@H](c3ccccc3)[C@H](c3ccccc3)OC(=O)[C@H]1[C@@H]2C(=O)N1CCc2cc(OC)c(OC)cc2C1`: the composite z-score in the assay with Albumin (Bos taurus) is 0.595; in assay [2], 0.327; in [3], -0.0877; in assay [4] it was 0.117; in [5], 0.75; in assay [6], 0.16. Moreover, the composite z-score with Sam68 (KHDRBS1) is 1.28; in [7] it was 0.252; in [8] it was 1.12. Besides, the composite Z-score in assay [1] was 0.536 (inactive).
On to `CCOC(=O)C[C@H]1[C@H](OC(=O)c2ccc(C(=O)c3ccccc3)cc2)[C@@H](NC(=O)c2ccc3ccccc3n2)c2cc(OCCCO)ccc2N1C(=O)c1ccccc1`, for which the composite z-score with Albumin (Bos taurus) was 0.583; in assay [2] it was 0.0488; in assay [3] it was -0.0646; in assay [4], 0.249; in assay [5], 0.994; in assay [6] it was 0.545. Also, the composite z-score with Sam68 (KHDRBS1) is 1.29; in assay [7], -0.322; in assay [8] it was 1.12. In assay [1], the composite Z-score is -0.12 (inactive).
As to `CC(C)=CCCC(C)=CC(O)C1C=CC2C(=O)N(C)C(=O)C2N1Nc1ccccc1` (stereo not given), the composite z-score with Albumin (Bos taurus) was 0.919; in assay [2], 0.286; in assay [3], -0.011; in [4], 0.435; in [5], 2.66; in assay [6], 0.309. Further, the results for the composite z-score (with Sam68 (KHDRBS1); in [7]; in assay [8]) were 1.3, 1.28 and 1.18, respectively. Also, the composite Z-score in [1] is -0.305 (inactive).
As for `COc1ccc([Si](C)(C)[C@@H]2[C@@H](CC(=O)N3CCC[C@H]3CO)O[C@]3(C(=O)N(c4ccccc4)c4ccccc43)[C@H]2C)cc1`, the composite z-score with Albumin (Bos taurus) is 0.569; in assay [2], -0.0377; in assay [3], -0.147; in [4] it was 0.575; in [5], 1.12; in assay [6], 0.237. Moreover, the composite z-score in the assay with Sam68 (KHDRBS1) worked out at 1.3; in assay [7], 0.553; in assay [8], 0.894. In addition, in assay [1], the composite Z-score was 0.723 (inactive).
As to `COC(=O)[C@@]1(CCS(=O)(=O)c2ccccc2)N=C(c2ccc(OCCCO)cc2)O[C@H]1c1ccccc1CN=[N+]=[N-]`, the composite z-score with Albumin (Bos taurus) is -0.307; in assay [2], 0.0807; in assay [3], 0.0657; in [4] it was 0.691; in assay [5], 2.4; in assay [6], 0.372. Moreover, the composite z-score in the assay with Sam68 (KHDRBS1) is 1.34; in assay [7] it was -0.149; in assay [8] it was 1.08. In addition, the composite Z-score in assay [1] is 0.559 (inactive).
Turning to `C=CCNC(=O)[C@@H]1[C@H]2C(=O)O[C@H](c3ccccc3)[C@H](c3ccccc3)N2[C@H](c2ccccc2OCCO)[C@@]12C(=O)N(C(=O)OCCOC)c1ccccc12`, the composite z-score was 0.236 in the assay with Albumin (Bos taurus); 0.492 in assay [2]; -0.0878 in assay [3]; 0.395 in assay [4]; 0.938 in assay [5]; 0.594 in assay [6]. Further, the composite z-score was determined as 1.31 with Sam68 (KHDRBS1), 0.66 in assay [7] and 1.16 in assay [8]. The composite Z-score in assay [1] was 0.318 (inactive).
Take `COC(=O)[C@@]1(Cc2ccc(OC)cc2)[C@H]2c3cc(C(=O)N4CCCC4)n(CCN4CNCC4=O)c3C[C@H]2CN1C(=O)c1ccccc1`: the composite z-score with Albumin (Bos taurus) is 1.1; in assay [2], 1.49; in assay [3], 0.967; in [4] it was 0.57; in [5], 1.79; in [6] it was 0.104. For the same compound, the composite z-score in the assay with Sam68 (KHDRBS1) is -0.764; in [7], -0.316; in assay [8] it was -0.234. The composite Z-score in assay [1] was 0.413 (inactive).
Take `COCCOC(=O)N1C(=O)[C@@]2(c3ccccc31)[C@H](c1ccc(O)cc1)N1[C@H](c3ccccc3)[C@H](c3ccccc3)OC(=O)[C@H]1[C@@H]2C(=O)Nc1nc2ccccc2s1`: the composite z-score in the assay with Albumin (Bos taurus) is 0.827; in assay [2] it was 0.351; in assay [3] it was -0.0956; in assay [4], 0.498; in assay [5] it was 1.98; in [6] it was 0.384. For the same compound, the figures for the composite z-score (in the assay with Sam68 (KHDRBS1); in assay [7]; in assay [8]) were 1.3, -0.172 and 1.2, respectively. Besides, the composite Z-score in assay [1] is -0.434 (inactive).
Consider `CC(C)OC(=O)C=C1C[C@@H](c2ccccn2)O[C@@H](c2ccccn2)O1`, for which the composite z-score in the assay with Albumin (Bos taurus) was -0.47; in assay [2] it was 0.0942; in [3], -0.12; in assay [4], 0.775; in assay [5], 0.407; in assay [6] it was 1.32. In addition, the composite z-score in the assay with Sam68 (KHDRBS1) is 0.216; in assay [7], 1.49; in assay [8] it was -0.333. Further, the composite Z-score in assay [1] is 0.92 (inactive).
As to `COCCOC(=O)N1C(=O)[C@@]2(c3cc(C#CCC(C(=O)OC)C(=O)OC)ccc31)[C@H](C(=O)Nc1nc3ccccc3s1)[C@H]1C(=O)O[C@H](c3ccccc3)[C@H](c3ccccc3)N1[C@@H]2c1ccccc1OCCO`, the composite z-score with Albumin (Bos taurus) is 0.893; in assay [2], -0.0343; in [3], -0.0956; in assay [4] it was 0.559; in assay [5], 1.9; in assay [6], 0.581. Further, the composite z-score with Sam68 (KHDRBS1) is 1.29; in assay [7] it was -0.0859; in assay [8], 1.19. For the same compound, the composite Z-score in assay [1] was 0.259 (inactive).
Consider `COc1cc2c(cc1OC)CN(C(=O)[C@H]1[C@@H]3C(=O)O[C@@H](c4ccccc4)[C@@H](c4ccccc4)N3[C@@H](c3ccc(O)cc3)[C@]13C(=O)Nc1ccccc13)CC2`, for which the composite z-score in the assay with Albumin (Bos taurus) was -0.134; in assay [2] it was -0.0672; in assay [3] it was 0.0481; in [4], 0.402; in assay [5], 2.34; in [6], 0.399. Moreover, the composite z-score with Sam68 (KHDRBS1) was found to be 1.07; in [7], 0.139; in [8] it was 0.777. In addition, the composite Z-score in assay [1] is 2.52 (inactive).
